Bioassay records as filed in PubChem BioAssay.
Hits are enriched below; roughly 6.9% of the tested compounds scored in any of these assays.
Mdm2-MdmX inh: disrupts the human Mdm2-MdmX interaction; O15151+Q00987; SaOS-2 split-luciferase Mdm2/MdmX complementation, luminescence; AID 485346; inhibition, % at 8 µM; 330,000 tested, 3% active;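 active = inhibition of at least 50% at 8 µM in the primary screen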
Target sequence (O15151 whole entry, looked up): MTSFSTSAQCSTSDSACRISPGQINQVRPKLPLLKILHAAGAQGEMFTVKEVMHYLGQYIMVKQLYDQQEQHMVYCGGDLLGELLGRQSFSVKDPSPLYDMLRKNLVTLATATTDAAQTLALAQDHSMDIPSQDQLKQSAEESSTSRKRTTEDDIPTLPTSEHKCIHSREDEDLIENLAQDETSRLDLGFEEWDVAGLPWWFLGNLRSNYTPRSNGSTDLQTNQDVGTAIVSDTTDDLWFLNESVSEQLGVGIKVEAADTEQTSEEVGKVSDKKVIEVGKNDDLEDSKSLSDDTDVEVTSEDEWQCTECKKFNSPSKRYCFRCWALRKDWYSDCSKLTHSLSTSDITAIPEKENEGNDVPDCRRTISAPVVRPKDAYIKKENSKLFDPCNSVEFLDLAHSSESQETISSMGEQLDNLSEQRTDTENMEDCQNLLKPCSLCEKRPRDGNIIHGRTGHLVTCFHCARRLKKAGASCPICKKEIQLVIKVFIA
Target sequence (Q00987 whole entry, looked up): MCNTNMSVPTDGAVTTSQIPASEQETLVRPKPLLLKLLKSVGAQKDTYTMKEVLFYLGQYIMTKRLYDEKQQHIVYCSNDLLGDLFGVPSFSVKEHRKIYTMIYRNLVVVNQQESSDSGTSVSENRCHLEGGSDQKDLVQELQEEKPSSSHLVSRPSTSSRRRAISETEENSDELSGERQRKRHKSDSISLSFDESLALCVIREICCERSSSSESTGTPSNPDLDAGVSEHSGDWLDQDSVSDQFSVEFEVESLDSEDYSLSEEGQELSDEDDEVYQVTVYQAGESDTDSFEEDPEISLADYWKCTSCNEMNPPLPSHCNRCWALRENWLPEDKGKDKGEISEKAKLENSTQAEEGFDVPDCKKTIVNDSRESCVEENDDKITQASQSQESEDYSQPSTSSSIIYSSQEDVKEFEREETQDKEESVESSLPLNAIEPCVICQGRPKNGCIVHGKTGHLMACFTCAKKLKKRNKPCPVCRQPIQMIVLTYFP
MPTP block: permeability transition pore inhibition. isolated mouse mitochondria, Ca2+ swelling absorbance, 30 min. inhibition, % at 10 µM. 360,000 tested, 1.4% active. AID 602449;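 active = inhibition of 50% or more, scaled per plate between neutral and stimulator controls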;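 note: 0% = DMSO wells given calcium and 100% = 1 mM EGTA wells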
CSC inhib: blocks cancer stem cells | cancer stem cell-like cells viability, luminescence | inhibition, % at 7.5 µM | 300,000 tested, 1.1% active | AID 2717; in the data active = inhibition above about 75%; tested in HMLE shEcad cells
Beta apoptosis: beta cell apoptosis inhibition; INS-1E cytokine-induced death, ATP luminescence, 48 h; percent of positive-control rescue, neutral wells zero; 300,000 tested, 0.8% active; protection from apoptosis, % (concentration not given with the values);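 active = Every replicate reaches about 75%, or at least half do and their mean reaches it too, limit read from the data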;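 note: 0% = cytokine-treated negative control wells and 100% = positive control rescue; higher means more ATP so stronger rescue from cytokine killing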
SKKanGAS inh: SKKanGAS growth inhibition. S. pyogenes SKKanGAS, kanamycin growth, BacTiter-Glo, 6 h. inhibition, % at 7.5 µM. 300,000 tested, 1.3% active;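 active = mean replicate score, as percent of positive control median, at least 50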;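 note: strain carries kanamycin resistance gene driven by streptokinase promoter and grows in 40 µg/ml kanamycin; loss of luminescence reflects streptokinase promoter inhibition or plain growth inhibition; 0% = median of DMSO wells and 100% = positive control at its reference dose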
NR3A LBD binder: modulators (binders) of human NR3A ligand-binding domain; NR3A LBD differential scanning fluorimetry, Tm shift; 0% = protein alone, 100% = glycine-bound protein; Tm shift relative to glycine control, % at 25 µM; 340,000 tested, 2.5% active; AID 1259313;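 active = melting temperature shift of at least 10% of the positive control shift, at one fixed dose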
Mdm2 MdmX conf: human Mdm2/MdmX binding inhibition, confirmed; 10,000 tested, 55% active; luminescent assay; shares compounds with Mdm2-MdmX inh; inhibition, % at 8 µM; AID 489028; in the data active = inhibition above about 40%
FLuc counter: inhibits full-length luciferase, flagging false Mdm2/MdmX hits. 6,200 tested, 77% active. SaOS-2 full-length luciferase counterscreen, luminescence. inhibition, % at 8 µM. shares compounds with Mdm2-MdmX inh;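 active = mean inhibition at 8 µM reaching about 37%, which flags the compound as non-specific, limit read from the data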;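 note: p53-null SaOS-2 cells with luciferase driven by a doxycycline-inducible promoter; compound on cells about two nights before reading with doxycycline added after day one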
The depositor's hits bear a star; ? = inconclusive; . = not tested or not shown.

SMILES	Mdm2-MdmX inh	MPTP block	CSC inhib	Beta apoptosis	SKKanGAS inh	NR3A LBD binder	Mdm2 MdmX conf	FLuc counter
O=C(N/N=C/c1ccc(O)cc1)c1[nH]c2ccc(Br)cc2c1-c1ccccc1	66.8*	2.5	50.6	10.4	?	29.1*	56.4*	91.7*
Cc1nn(-c2ccccc2)c(Cl)c1C1C(C#N)=C(N)Oc2c1c(C)nn2-c1ccccc1 (centres undefined)	-1.4	0.0	4.9	.	-3.2	-2.5	.	.
COC(=O)c1ccc(Nc2cc(C)nc3ccccc23)cc1	100.2*	3.2	38.9	20.3	-2.5	-1.7	65.2*	52.1*
O=C(O)c1ccc2oc(=O)c(S(=O)(=O)c3ccc(F)cc3)cc2c1	-15.2	0.0	-17.5	1.0	0.7	-0.3	.	.
CCC1(c2ccc(F)cc2)NC(=O)NC1=O (centres undefined)	23.8	1.5	-21.9	-1.7	13.7	-0.8	.	.
Cc1cc(C)cc(Nc2cc(=O)n(C3CCCCC3)c(=O)[nH]2)c1	51.3*	31.5	47.1	-1.1	7.1	-3.0	14.6	.
O=[N+]([O-])c1ccc(Cl)c(C[n+]2cccc3ccccc32)c1	6.7	0.8	-15.0	-6.8	4.7	1.2	.	.
Cc1ccc(C(=O)Nc2nnc(-c3ccncc3)o2)cc1	19.1	0.4	2.1	-4.2	2.7	0.1	.	.
CC(C)(C)n1nc(-c2ccc(Cl)cc2)c2c(N)ncnc21	81.1*	-2.2	-3.0	-23.9	1.7	2.3	63.1*	38.1*
CCN(CC)CCn1c(SCC(=O)NCc2ccccc2)nc2c(sc3ccccc32)c1=O	74.8*	9.5	-2.3	-4.0	3.6	0.1	28.0	.
COc1ccc(CCn2c(N3CCN(C)CC3)nc3c2c(=O)[nH]c(=O)n3C)cc1	20.7	0.3	-10.3	-3.0	9.8	-1.7	.	.
CN(C)CCCN(C(=O)c1cc(-c2cccs2)nc2ccccc12)c1nc2c(F)cccc2s1	57.0*	0.5	28.9	.	17.9	2.2	30.6	.
Cc1ccc(C)c(Cn2c3ccccc3c3cnn(CC(=O)NCCCN4CCCCC4)c(=O)c32)c1	92.0*	5.4	-12.7	8.3	13.2	-0.1	47.7*	48.4*
COC(=O)c1ccc(/C=C/c2c(-c3ccsc3)oc3ccc(N4CCOCC4)cc23)cc1	56.8*	1.7	108.9*	0.2	28.5	-0.5	9.9	.
CC(C)(C)NC(=O)C(c1ccc(-c2ccccc2)cc1)N(C[C@H]1CC[C@@H]([C@@H]2CC[C@H](CO)O2)O1)C(=O)c1ccc2ccccc2c1 (some centres undefined)	21.6	-2.2	.	.	.	2.1	.	.
COc1ccc(NC(=O)c2cc(C3CC3)nc3c2cnn3C(C)C)cc1OC	25.5	0.0	-5.6	-7.5	.	-8.6	.	.
CC(=O)Nc1ccc(CN2CCC(n3nccc3NC(=O)CCc3ccccc3)CC2)cc1	11.4	-2.4	-9.9	.	-3.7	1.7	.	.
COc1ccc2cc(C3CC(c4ccco4)=NN3C(=O)CCC(=O)O)c(Cl)nc2c1 (centres undefined)	22.4	2.3	5.0	-2.5	4.4	2.9	.	.
O=c1ccc(Cl)nn1-c1ccccc1	13.0	1.3	-3.7	0.7	-7.0	0.9	.	.
COc1ccc(C2c3ccc(O)cc3Oc3ncn(CCN4CCOCC4)c(=N)c32)cc1OC (centres undefined)	16.5	5.1	-0.6	-4.5	3.3	-1.6	.	.
COc1ccc(NC(=O)c2oc3ccccc3c2NC(=O)COc2ccccc2OC)c(OC)c1	69.7*	0.2	7.5	9.5	-8.6	-0.2	-5.4	.
COC(=O)c1ccc(/C=C2/SC(=S)N(CCCC(=O)Nc3ccccn3)C2=O)cc1	75.5*	1.4	63.0	-11.9	2.5	0.0	32.4	.
Oc1[nH]c2ccccc2c1N=NC(=S)N1CCOCC1	97.3*	1.8	34.6	82.8*	77.4*	1.7	87.5*	20.6
C=Cc1ccc(Cn2c(=O)n(CCCOC)c(=O)c3sccc32)cc1	-0.9	0.2	-11.6	.	6.9	-1.4	.	.
CCCCC(CCCC)=N/N=C/c1c(O)n(CC)c2cc(C3=NNC(=O)CC3)ccc12	58.1*	0.8	-17.3	19.5	8.4	-1.4	9.2	.
SMILES	Mdm2-MdmX inh	MPTP block	CSC inhib	Beta apoptosis	SKKanGAS inh	NR3A LBD binder	Mdm2 MdmX conf	FLuc counter
O=C(CSc1nnnn1-c1cccc(Cl)c1)Nc1ccc2c(c1)CCC2	71.2*	.	2.5	6.1	2.0	.	36.8	59.9*
CC(=O)Nc1ccc(NC(=O)CN(c2ccc(C34CC5CC(CC(C5)C3)C4)cc2)S(C)(=O)=O)cc1	56.2*	-2.5	10.0	13.3	-3.8	-0.7	29.2	.
COc1cccc(C(=O)c2sc(NC(C)C)nc2N)c1	75.6*	-3.7	.	-30.2	6.3	-6.0	43.8*	111.4*
COC(=O)C1=C(C)N(Cc2ccccc2)C(=NCCc2cccnc2)N[C@H]1c1ccc(Br)cc1	85.4*	19.7	-4.4	2.3	.	-0.4	46.6*	53.8*
CCc1nn(CC(=O)NC(C)CCc2ccccc2)c(=O)c2cc3cc(F)ccc3n12 (centres undefined)	55.0*	0.1	15.3	9.2	6.6	-1.6	10.6	.
CCN(CC)c1ccc(NC(=O)c2ccc(=O)[nH]c2)cc1S(=O)(=O)Nc1ccccc1OC	50.1*	-4.1	46.1	16.0	-1.5	-18.1	56.0*	54.4*
Cc1[nH]n2c(=O)cc(-c3ccc([N+](=O)[O-])cc3)nc2c1-c1ccccc1	65.9*	3.6	-8.8	2.7	101.5*	14.2*	66.5*	39.2*
COC(=O)C1=C(C)N(Cc2ccccc2)C(=NCc2ccc3c(c2)OCO3)N[C@H]1c1ccccc1	56.4*	0.7	5.1	-6.5	.	2.2	8.5	.
O=c1[nH]c(CSc2ncn[nH]2)nc2ccccc12	-1.1	-0.5	-20.2	1.2	-6.4	-1.6	.	.
c1ccc(-n2nnnc2Sc2ncnc3sc4c(c23)CCCC4)cc1	97.7*	1.7	31.7	1.5	6.2	-0.3	74.8*	47.5*
COc1ccc(CNCCC(c2ccc(OC(C)C)cc2)C(C)C)cc1OC (centres undefined)	77.2*	7.8	-3.5	86.5*	-1.3	3.5	50.5*	67.2*
O=C(CN(c1ccc(Cl)cc1)S(=O)(=O)c1ccc(Cl)c([N+](=O)[O-])c1)NCCc1ccccc1	30.4	6.9	57.8	11.0	5.8	-0.6	.	.
COC(=O)C1=C(C)N(Cc2ccccc2)C(=NCCc2ccccn2)N[C@H]1c1cccc(C(F)(F)F)c1	80.9*	7.1	4.5	1.6	.	-0.4	51.1*	59.2*
COc1ccc(N2CCN(C(=O)Cn3ncc4c([nH]c5ccccc54)c3=O)CC2)cc1	50.1*	1.6	8.4	-1.8	-9.7	1.5	15.8	.
O=C(COc1ccc2ccccc2c1)NNC(=O)Cc1ccccc1	.	-0.1	3.8	-2.6	0.8	-2.9	.	.
CC1Cc2ccccc2N1C(=O)CSc1nc2c(c(=O)n(C)c(=O)n2C)n1Cc1ccc(F)cc1 (centres undefined)	71.7*	1.4	8.7	16.7	26.7	0.9	47.1*	71.5*
